These results are taken from PubChem BioAssay (Tox21).

Results filed as inconclusive are left out. A number with no mark means an inactive call. Activity calls are given as the source filed them. Calls follow the shape of the dose curve; as a rule, active = well fitted cell-killing curve with a large enough effect in the repeat runs; inconclusive = weak or mixed curves; inactive = flat fitted curve, though single readings scatter.
% is scaled to controls: 0 for no effect and ±100 for the full control effect; potency is read from the fitted curve at half-maximal effect.

A short description of the assay: qHTS RealTime-Glo MT Cell Viability Assay in HepG2 cells - 24 hour (AID 1224867). Also: nearly all actives have a fitted effect of over 50% in size. The settings on record: RealTime-Glo luminescence; series mostly up to 76.8 µM; activity change, negative = cytotoxicity: at the top concentration. An outline of the steps:
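Cells + NanoLuc/prosubstrate dispensed (600 cells/well) → 5 h at 37 C/5% CO2 → compounds in DMSO transferred → 40 h incubation at 37 C, luminescence read at 0, 8, 16, 24, 32, 40 h.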
A general note: In qHTS, concentration-response curves come from the screen itself.
For `CCOC(=O)c1ccc(NC(=O)CN2CCCCC2)cc1`, the “activity change, negative = cytotoxicity” value was 0.754% [at 35.3 µM].

Turning to `C[C@@H]1[C@H](O)[C@@H](C)/C=C/C=C\C=C\C=C\C=C\C=C\C=C\[C@H](O[C@@H]2O[C@H](C)[C@@H](O)[C@H](N)[C@@H]2O)C[C@@H]2O[C@](O)(C[C@@H](O)C[C@@H](O)[C@H](O)CC[C@@H](O)C[C@@H](O)CC(=O)O[C@H]1C)C[C@H](O)[C@H]2C(=O)O` (stereo in doubt), the “activity change, negative = cytotoxicity” value was -4.96%.

`CCOc1ncc(F)c(=O)[nH]1`: the “activity change, negative = cytotoxicity” value was 2.06% [at 35.3 µM].

As for `CC1CCC(C(C)CS)CC1S` (stereo not drawn), the “activity change, negative = cytotoxicity” value is -2.01%.

In the case of `O=CNNC=O`, the “activity change, negative = cytotoxicity” value is 0.836%.

As for `CC[C@H]1OC(=O)[C@H](C)[C@@H](O[C@H]2C[C@@](C)(OC)[C@@H](O)[C@H](C)O2)[C@H](C)[C@@H](O[C@@H]2O[C@H](C)C[C@H](N(C)C)[C@H]2O)[C@](C)(O)C[C@@H](C)/C(=N\OCOCCOC)[C@H](C)[C@@H](O)[C@]1(C)O`, the “activity change, negative = cytotoxicity” value is 0.0675% [at 35.3 µM].

Take `CCN(CC)c1ccc(C(=C2C=CC(=[N+](CC)CC)C=C2)c2ccc(S(=O)(=O)O)cc2S(=O)(=O)[O-])cc1`: the “activity change, negative = cytotoxicity” value is -7.18%.

For the compound `Nc1nc(-c2ccc([N+](=O)[O-])cc2)cs1`, the “activity change, negative = cytotoxicity” value was -0.269%.

For the compound `Cc1oc(=O)oc1COC(=O)[C@@H]1N2C(=O)[C@@H](NC(=O)[C@H](N)c3ccccc3)[C@H]2SC1(C)C`, the “activity change, negative = cytotoxicity” value was 2.08% [at 35.3 µM].

Take `CC(C)(C)S`: the “activity change, negative = cytotoxicity” value was 1.28%.

Turning to `C1=CCC2CC=CC2C1` (stereo not drawn), the “activity change, negative = cytotoxicity” value was 2.14%.

Take `COc1cc(OC)c2ccc(=O)oc2c1`: the “activity change, negative = cytotoxicity” value was -10.8%.

Consider `CC(C)C1CCC(C(=O)N[C@H](Cc2ccccc2)C(=O)O)CC1` (stereo partly drawn), for which the “activity change, negative = cytotoxicity” value is 4.21% [at 35.3 µM].

Take `CCCCCCOC(=O)CCCCC`: the “activity change, negative = cytotoxicity” value was 1.05%.

Regarding `C[C@@H]1C[C@H]2[C@@H]3CCC4=CC(=O)C=C[C@]4(C)[C@@]3(F)[C@@H](O)C[C@]2(C)[C@@]1(O)C(=O)COP(=O)(O)O`, the “activity change, negative = cytotoxicity” value is -6.73%.

Take `CO[C@@H]1[C@@H](OC)[C@H](C)[C@@](O)(CC(=O)O)O[C@H]1[C@H](C)[C@H]1O[C@@]2(CC[C@@](C)([C@H]3CC[C@@](C)([C@@H]4O[C@@H]([C@H]5O[C@](C)(O)[C@H](C)C[C@@H]5C)C[C@@H]4OC4C[C@H](OC)[C@@H](OC)[C@H](C)O4)O3)O2)C[C@H](O)[C@H]1C` (stereo partly drawn): the Potency is 5.35 µM (active).

Turning to `CCCCCCCCCCCCCCCC(=O)OCC`, the “activity change, negative = cytotoxicity” value was 1.02%.

On to `CC(C)COC(=O)c1ccc(O)cc1`, for which the “activity change, negative = cytotoxicity” value is -4.12%.

For `COc1ccc(C(=O)NCc2ccc(OCCN(C)C)cc2)cc1OC`, the “activity change, negative = cytotoxicity” value is 2.3% [at 35.3 µM].

Take `CC(=O)NNC(C)=O`: the “activity change, negative = cytotoxicity” value is 1.37%.

With `CCC(CO)(CO)CO`, the “activity change, negative = cytotoxicity” value is 0.146%.

As to `COc1ccc(-n2nc(C(F)F)cc2-c2ccc(S(C)=O)cc2)cc1` (stereo not drawn), the “activity change, negative = cytotoxicity” value is -6.35%.

With `O=C(O)c1cc(Cl)cc(Cl)c1O`, the “activity change, negative = cytotoxicity” value was 0.0577%.

On to `C=CC(=O)NC(C)C`, for which the “activity change, negative = cytotoxicity” value was -1.06%.

Take `CC(=O)OCCC(C)CC(C)(C)C` (stereo not drawn): the “activity change, negative = cytotoxicity” value is 1.71%.

With `CCCCOC(=O)CCCCC(=O)OCCCC`, the “activity change, negative = cytotoxicity” value is -5.28%.

`CCCCC(CC)COS(=O)(=O)O` (stereo not drawn): the “activity change, negative = cytotoxicity” value was 0.346%.

As to `COC(C)(C)OC`, the “activity change, negative = cytotoxicity” value was 2.52%.

For the compound `COc1ccc(C2C(=O)c3ccccc3C2=O)cc1`, the “activity change, negative = cytotoxicity” value was 3.12% [at 35.3 µM].

As for `Cc1ccc(S(=O)(=O)NC(=O)NC2CCCCC2)cc1`, the “activity change, negative = cytotoxicity” value is 4.83% [at 35.3 µM].

As for `CC1=CC[C@@]23C[C@@H]1C(C)(C)[C@@H]2CC[C@H]3C`, the “activity change, negative = cytotoxicity” value was 0.869%.

As for `CCCCCCC(O)CCOC(C)=O` (stereo not drawn), the “activity change, negative = cytotoxicity” value is -1.11% [at 200 µM].

On to `CC(=O)C(=O)CC(C)C`, for which the “activity change, negative = cytotoxicity” value is -2.28%.

Regarding `O=C(O)CCS`, the “activity change, negative = cytotoxicity” value is 0.406%.

On to `CC(=O)c1ccc[nH]1`, for which the “activity change, negative = cytotoxicity” value is 0.456%.

With `CC(C)(O)CCc1ccccc1`, the “activity change, negative = cytotoxicity” value is 0.466%.

Consider `COc1ccc(C)cc1`, for which the “activity change, negative = cytotoxicity” value is -0.432%.

As for `CCN(CC)C(=O)N1CCN(C)CC1`, the “activity change, negative = cytotoxicity” value was 3.58% [at 35.3 µM].
